Experimental data from publication PMC10726135, “HNF4α isoforms regulate the circadian balance between carbohydrate and lipid metabolism in the liver”.
Over roughly 18,000 sequences, “log2 normalized intensity” has its median near 0.39; the highest 2% begin near 6.6. The sample holds the highest values, similar sequences and a random draw of the others, so the mix is not that of the screen.

Target: T1, HNF4alpha2 (COS-7 nuclear extract) (Homo sapiens, UniProt P41235 1-474)
T1 sequence: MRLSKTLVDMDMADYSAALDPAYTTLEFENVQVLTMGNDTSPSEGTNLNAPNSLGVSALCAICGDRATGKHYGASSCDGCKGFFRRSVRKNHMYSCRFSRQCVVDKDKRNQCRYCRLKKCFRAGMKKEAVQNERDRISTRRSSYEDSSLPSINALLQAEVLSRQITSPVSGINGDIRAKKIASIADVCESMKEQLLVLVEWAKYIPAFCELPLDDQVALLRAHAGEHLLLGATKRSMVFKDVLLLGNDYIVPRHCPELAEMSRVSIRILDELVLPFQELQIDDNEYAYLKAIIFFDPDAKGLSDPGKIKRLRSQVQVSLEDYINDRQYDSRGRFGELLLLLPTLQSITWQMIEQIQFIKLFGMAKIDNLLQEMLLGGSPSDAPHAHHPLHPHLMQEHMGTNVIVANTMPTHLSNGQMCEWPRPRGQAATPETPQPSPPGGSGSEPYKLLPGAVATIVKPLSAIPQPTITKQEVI
Experiment: protein-binding microarray; COS-7 nuclear extract on double-stranded Agilent 4x180k PBM; binding buffer, salt, pH and temperature not given in the material; high values mean tight binding
Details: chain copies: 2; label: 3' end of strand 1 on the slide; dsDNA, one strand shown
In short: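 Binding signal was defined as the normalized, background-corrected gProcessedSignal reported by Agilent software. It came from nuclear extracts of COS-7 cells transiently transfected with a human HNF4α isoform expression vector, applied to a custom Agilent SurePrint G3 4x180k array. That array held ~44,000 test sequences in quadruplicate as double-stranded ~60-nt oligonucleotides, and bound HNF4α was imaged at 2-µm resolution on an Agilent G2565CA scanner.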

Sequence | binding signal [log2 normalized intensity]
AGTCATGTCTTCATGCTTTCAGCCTCTCTGGCCTAGGGAGATTAGAGTATCGGTCGA | 0.358
GATGACATCATCTGTTTGTACGCGTCGAACGCCTAGGGAGATTAGAGTATCGGTCGA | -0.199
GAACTCTGACCTTTGCCCCCAGCCTCTCACGCCTAGGGAGATTAGAGTATCGGTCGA | 8.72
AATGTTTGTAGGGACTTTGACCCCTAAAACGCCTAGGGAGATTAGAGTATCGGTCGA | 8.73
AAGGGCAGCAGTAACCCCCCAGGAGCGAGTGCCTAGGGAGATTAGAGTATCGGTCGA | 3.54
AATCATGGGCCCACAGATGATCAAAGGTCAGCCTAGGGAGATTAGAGTATCGGTCGA | 7.06
ATGCATAGAAGTATGTCTGGGATTTGAAGGGCCTAGGGAGATTAGAGTATCGGTCGA | -0.542
CAACTCCAAAGTCCAAAGTCCAGTCTTATCGCCTAGGGAGATTAGAGTATCGGTCGA | 8.27
TGGATCATGTGTCTGAGCAAGTTTCCTCCTGCCTAGGGAGATTAGAGTATCGGTCGA | -0.544
TTAGGATGACCTTTAGATTCTTACAGGCAAGCCTAGGGAGATTAGAGTATCGGTCGA | 3.63
TGATGACTTTTGACCCCAGGGGAAACTCCAGCCTAGGGAGATTAGAGTATCGGTCGA | 3.99
TTAGCTATTTGACCTTCGGCCTCAATTATAGCCTAGGGAGATTAGAGTATCGGTCGA | 6.43
TTATGCAGACCTTTGCCCTTTGTTTACATAGCCTAGGGAGATTAGAGTATCGGTCGA | 5.27
GCTAAGAGACAGCTCCACAGCTGGACTTTGGCCTAGGGAGATTAGAGTATCGGTCGA | 5.15
GAAAAAGCTGACGCCCCACCCCCTCCACCCGCCTAGGGAGATTAGAGTATCGGTCGA | 6.44
TCTTTTTGCCACTAGGGGTCACTGTCACATGCCTAGGGAGATTAGAGTATCGGTCGA | 2.7
CCCTGCAGTCCTCTGCTTATCTGGCCTGCTGCCTAGGGAGATTAGAGTATCGGTCGA | -0.935
AGCCCTTATATCCACATGGGTCCAAAGTTCGCCTAGGGAGATTAGAGTATCGGTCGA | 8.54
TGCTTCCAAGTTATGCAGACCTTTGCCCTTGCCTAGGGAGATTAGAGTATCGGTCGA | 7.17
TTTTTTTTTTGAGATGGAATCTTGCCCTGTGCCTAGGGAGATTAGAGTATCGGTCGA | 3.18
AGATCCGAAGTCTAGGACGTTATCAGCAGGGCCTAGGGAGATTAGAGTATCGGTCGA | 0.0613
GTTCTGTACTTTGGAACCTGAAAGAGCAACGCCTAGGGAGATTAGAGTATCGGTCGA | 3.87
ATCTGACCTTTGGTTAACTTCTTAACTTGGGCCTAGGGAGATTAGAGTATCGGTCGA | 2.97

Sequence | binding signal [log2 normalized intensity]
ACACCGTATCATCAAACCTGTTATTTGCGCGCCTAGGGAGATTAGAGTATCGGTCGA | 1.25
GATGGGCCAGGCAGGACAGTTTTGTGTGTTGCCTAGGGAGATTAGAGTATCGGTCGA | 1.11
TTAATGTGCTTGTCTGACTGCTGCCAAAGGGCCTAGGGAGATTAGAGTATCGGTCGA | -0.631
ATGGAGCTGGAGGGCAAAGGTCAGAGGCTGGCCTAGGGAGATTAGAGTATCGGTCGA | 6.39
CACAGGTAAACATTTGCCTTTAGGGCCCCCGCCTAGGGAGATTAGAGTATCGGTCGA | 2.56
CAGCAGACTCAGAAAAATATGTGGACTTCAGCCTAGGGAGATTAGAGTATCGGTCGA | 2.49
CTCTTTAGGCTGGACTCTGACCCATTCCTTGCCTAGGGAGATTAGAGTATCGGTCGA | 5.23
GAACAGCAAGACTTTGGCCCTGCAGACTTTGCCTAGGGAGATTAGAGTATCGGTCGA | 2.09
AGCCTACCCACCCACACCTCCCCTTTGTTTGCCTAGGGAGATTAGAGTATCGGTCGA | 3.59
CATGAAGGTCTCCTTGACTTCAAAGGCATTGCCTAGGGAGATTAGAGTATCGGTCGA | 0.693
AAGGTGTATGTGGACTTTCAACTGCAGGGGGCCTAGGGAGATTAGAGTATCGGTCGA | 3.47
GGGTCATGGAGCTGGAGGGCAAAGGTCAGAGCCTAGGGAGATTAGAGTATCGGTCGA | 7.97
GAGACTTTGGACTTTGGACTTGGGACTTTCGCCTAGGGAGATTAGAGTATCGGTCGA | 9.27
CTCGGCATCATGCCCTTTGGCCCCCAGAGCGCCTAGGGAGATTAGAGTATCGGTCGA | 6.14
TTCTTCCTGTTTGACCTTCGAACCCTTGCCGCCTAGGGAGATTAGAGTATCGGTCGA | 9.01
CCTGATGACAACTGAATGTGACCTTTTGGAGCCTAGGGAGATTAGAGTATCGGTCGA | 5.25
AAGCTTCACAAAGGGCTGAGGTTAAAGTCCGCCTAGGGAGATTAGAGTATCGGTCGA | 6.22
CTTTGTGGCAGGAGGAGCTGTTTGACATCCGCCTAGGGAGATTAGAGTATCGGTCGA | 0.0869
TTGCCCACCAATGATCAAAGGTTAGTCTTAGCCTAGGGAGATTAGAGTATCGGTCGA | 3.63
CAACTGACATCTGGAAATGTTTGTAGGGACGCCTAGGGAGATTAGAGTATCGGTCGA | 0.308
GGACTTTGGCCCTCAGCCCAATGTGGTAGGGCCTAGGGAGATTAGAGTATCGGTCGA | 5.47
ATTATCTGCTTTTATGACCTTTGACTGCAGGCCTAGGGAGATTAGAGTATCGGTCGA | 6.64
